The text below walks through data of PubChem BioAssay.

SMILES strings stand for the structures. Inconclusive results are not listed. Active and inactive are the calls of the source.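 The calls were made as follows, unless noted: active = viability loss from added drug above about 55%, and viability with drug at most 40%, in both replicates (limit read from the data, passing the limit was not always enough); inconclusive = both conditions met in only one replicate; inactive = neither replicate meets both conditions.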

A short description of assay [1]: Her2 expression decrease, cell viability multiplex – SKBR3 breast tumor cells, AlphaScreen, ATP viability, primary screen (AID 461;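 active = Her2 level under about 52% in both replicate screens, with viability over 70% of control, limit read from the data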;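 as to Her2 level: lower value means less Her2 protein in the cells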;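 as to viability: percent of carrier control wells set as 100% viability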). As to conditions: SKBR3 Her2 protein level, 18-24 h, measured here: SKBR3 viability, ATP luminescence, at 10 µM. For orientation: Alpha assays give light when donor and acceptor beads are brought close together.
The target of assay [2] is Receptor tyrosine-protein kinase erbB-2 (Homo sapiens) (UniProt P04626). Described as above. As to conditions: 18-24 h, at 10 µM, stronger effect = lower value.
Assay [3] is described as follows: reduced viability of SK-BR-3 breast cancer cells – cell-based, 24 h, human, pilot screen (AID 572;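 active = viability at or below 10% of carrier control in both of two separate runs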;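 also: compound exposure lasted between 18 and 24 h rather than exactly 24 h; 100% = carrier-treated control wells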). As to conditions: SK-BR-3 viability, CellTiter-Glo luminescence, at 10 µM, stronger effect = lower value. On the technique in general: Cellular ATP, detected with luciferase, serves as a proxy for viable cell number.
The nature of assay [4]: H69AR cell proliferation blockers – human, duplicate replicates, primary screen (AID 580;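 active = viability at or under a set limit in both replicates, limit being median viability minus 3 SD, cut at about 48% in these data, passing the limit was not always enough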;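 also: 100% = mean luminescence of untreated wells and 0% = no signal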). Particulars: H69AR lung tumor cells viability, ATP luminescence, 72 h; at 10 µM; stronger effect = lower value.
A short description of assay [5]: MRP1 drug-resistance reversers in H69AR cells – cell-based, doxorubicin co-treatment, pilot screen (AID 601). Particulars: CellTiter-Glo, 72 h, at 10 µM; for differential viability (reversal): stronger effect = higher value.
The nature of assay [6]: yeast transport mutant growth inhibition pilot in 384-well plates, post-Golgi transport modulator project (AID 636; in the data active = inhibition above about 31%). Particulars: absorbance 615 nm, about 18 h, stronger effect = higher value.
A short description of assay [7]: growth suppression of yeast trafficking mutant, preliminary HTS, modulators of trafficking downstream of Golgi apparatus project, 1536-format plate, OD 615 nm (AID 637; in the data active = inhibition above about 30%). Particulars: yeast transport mutant growth, absorbance 615 nm, 18 h; stronger effect = higher value.
Assay [8] can be described thus: HUVEC growth inhibition – cell-based, human, primary screen (AID 575;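 active = viability at or below 30% in both replicate assays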;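 also: 100% = median of untreated cell wells with 0.1% DMSO on each plate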). As to conditions: HUVEC proliferation, CellTiter-Glo luminescence, 72 h; at 10 µM; stronger effect = lower value.
Assay [9] is described as follows: S. cerevisiae growth inhibition in permissive medium (OD615), pilot counter-assay for S. cerevisiae lifespan shortening project, permissive growth control (AID 705;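 active = growth inhibition above 25% in both replicates, a cutoff set 3 SD above the mean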). Particulars: OD615, 24 h, at 10 µM, stronger effect = higher value.
Assay [10] in a line: S. cerevisiae growth inhibition in restrictive medium, OD615, pilot screen, restrictive growth control, yeast lifespan reduction project (AID 706;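 active = growth inhibition above a set limit, 3 SD over mean compound inhibition, in both replicates, cut at about 43% in these data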;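 also: modified DeaD lifespan yeast strain shifted to restrictive glucose medium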). As to conditions: OD615, 48 h, at 10 µM, stronger effect = higher value.
A short description of assay [11]: doxorubicin toxicity protection in MRP-1 cells – H69AR cells, CellTiter-Glo, duplicate, MRP-1 activator project, pilot screen (AID 807;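 active = viability increase at or above a cutoff of the median across tested compounds plus 3 SD, cut at about 8.5% in these data, passing the limit was not always enough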;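 also: compound pretreatment 18-22 h then 72 h combined with doxorubicin; 0% = doxorubicin alone and 100% = vehicle without doxorubicin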). Particulars: H69AR viability with doxorubicin, CellTiter-Glo luminescence; at 10 µM; stronger effect = higher value.
A short description of assay [12]: viability of HCT116 without oncogenic beta-catenin – human colon tumor cells, pilot screen (AID 823;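 active = cell viability at or below a set limit in both duplicate runs, the limit being the all-compound median minus 4 SD, cut at about 23% in these data, passing the limit was not always enough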;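 also: 0% = wells killed by 20 µM Hyamine and 100% = untreated DMSO cell wells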). Particulars: HCT116 beta-catenin knockout viability, CellTiter-Glo, 60 h; at 10 µM; stronger effect = lower value.
Assay [13] in a line: viability of PTEN-null HCT116 cells – cell-based, HCT116 clonal line, CellTiter-Glo, pilot screen (AID 824;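 active = viability at or below 27.92% in each of two runs, the all-compound median minus 4 SD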;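 also: 0% = 20 µM Hyamine control and 100% = vehicle cell control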). As to conditions: HCT116 PTEN-deleted viability, 60 h, at 10 µM, stronger effect = lower value.
Assay [14] can be described thus: RAM pathway blockade in budding yeast – dse1pr::URA3 reporter, 5-FOA selection, pilot screen (AID 869;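 active = inhibition over a set limit, the all-compound mean plus 3 SD, in both replicate runs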;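 also: 0% = DMSO wells with no growth and 100% = 10 µM 1-NA-PP1 with full growth; RAM network block rescues cells from 5-FOA so hits raise OD615 growth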). As to conditions: S. cerevisiae dse1pr::URA3 5-FOA growth, OD615, 2 d; at 10 µM; stronger effect = higher value; strain carries analog-sensitive mutant Cbk1 kinase.
The mark [15] stands for this setting: H69AR cells + 2 uM doxorubicin, measured here: viability with 2 uM doxorubicin, stronger effect = lower value.
Where [16] appears, read: H69AR cells, compound alone cytotoxicity.

Receptor tyrosine-protein kinase erbB-2 (Homo sapiens), sequence (P04626 whole entry, looked up): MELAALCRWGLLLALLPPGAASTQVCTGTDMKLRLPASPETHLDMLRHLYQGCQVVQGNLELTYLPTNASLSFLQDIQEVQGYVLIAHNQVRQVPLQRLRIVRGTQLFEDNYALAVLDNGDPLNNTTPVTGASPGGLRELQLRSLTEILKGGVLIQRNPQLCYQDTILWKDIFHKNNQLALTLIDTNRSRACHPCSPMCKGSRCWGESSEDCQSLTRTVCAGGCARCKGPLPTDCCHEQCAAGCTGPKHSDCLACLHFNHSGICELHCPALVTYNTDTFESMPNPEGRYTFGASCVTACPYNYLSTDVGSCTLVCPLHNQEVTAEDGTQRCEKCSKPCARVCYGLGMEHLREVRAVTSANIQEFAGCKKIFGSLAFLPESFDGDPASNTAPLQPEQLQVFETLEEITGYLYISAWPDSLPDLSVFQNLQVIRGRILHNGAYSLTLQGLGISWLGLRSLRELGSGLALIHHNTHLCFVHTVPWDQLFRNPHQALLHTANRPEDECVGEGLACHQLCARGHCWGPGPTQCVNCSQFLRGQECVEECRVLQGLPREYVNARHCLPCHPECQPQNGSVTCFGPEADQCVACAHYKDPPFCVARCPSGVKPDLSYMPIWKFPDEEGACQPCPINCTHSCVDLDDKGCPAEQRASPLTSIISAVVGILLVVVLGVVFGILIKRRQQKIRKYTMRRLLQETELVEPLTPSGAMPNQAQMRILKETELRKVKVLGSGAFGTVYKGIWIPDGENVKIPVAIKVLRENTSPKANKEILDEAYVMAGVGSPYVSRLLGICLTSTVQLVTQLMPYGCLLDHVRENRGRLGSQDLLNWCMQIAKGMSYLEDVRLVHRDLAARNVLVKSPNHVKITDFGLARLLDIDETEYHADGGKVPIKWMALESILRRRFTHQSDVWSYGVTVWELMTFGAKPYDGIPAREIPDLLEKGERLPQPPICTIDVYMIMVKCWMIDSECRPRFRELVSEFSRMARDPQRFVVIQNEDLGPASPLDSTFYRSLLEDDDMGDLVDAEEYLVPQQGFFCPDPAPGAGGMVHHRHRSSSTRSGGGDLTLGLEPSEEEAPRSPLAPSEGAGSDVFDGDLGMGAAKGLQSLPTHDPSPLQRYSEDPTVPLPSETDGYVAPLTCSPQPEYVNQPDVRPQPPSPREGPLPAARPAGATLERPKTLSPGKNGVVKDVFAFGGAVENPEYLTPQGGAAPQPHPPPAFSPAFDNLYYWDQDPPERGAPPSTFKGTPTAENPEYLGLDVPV

Take `Oc1ccc(N2CCN(C(c3ccncc3)c3nnnn3C3CCCC3)CC2)cc1` (stereo not drawn): the viability in assay [1] was 76%; in [3], 76% (inactive); in [4], 91.9% (inactive); in assay [5] (setting [15]), 87.6%; in [5] (setting [16]), 91.9%. Also, the Her2 level in [2] was 82.5% (inactive). In assay [5] (H69AR cells + 2 uM doxorubicin), the differential viability (reversal) was 4.33% (inactive). Also, the inhibition in [6] was -5.2% (inactive); in [7], 2.58% (inactive).
Turning to `Cn1c(=O)n(CCN2CCOCC2)c(=O)c2c1nc1n2CCN1c1ccccc1`, the viability is 41.5% in assay [1]; 52.8% (inactive) in [8]; 67.9% (inactive) in assay [4]; 63.5% in assay [5] (setting [15]); 67.9% in assay [5] (setting [16]). The Her2 level in assay [2] was 102% (inactive). Also, in assay [5] (H69AR cells + 2 uM doxorubicin), the differential viability (reversal) was 4.43% (inactive). Also, the results for the inhibition in assay [6] and in [7] were 3.51% (inactive) and -2.54% (inactive), respectively.
Turning to `O=S(=O)(Nc1ccc2c(c1)OCO2)c1ccc(Br)s1`, the viability in assay [1] was 92%; in assay [3], 92% (inactive); in assay [4], 96.8% (inactive); in [5] (setting [15]), 96.3%; in assay [5] (setting [16]) it was 96.8%. For the same compound, the Her2 level in [2] was 79% (inactive). Moreover, the differential viability (reversal) in [5] (H69AR cells + 2 uM doxorubicin) is 0.44% (inactive). Moreover, the inhibition was -4.47% (inactive) in [6] and -10.7% (inactive) in assay [7].
`COc1ccc(-c2nc(N)nc(C)c2Oc2ccccc2Br)c(O)c1`: the viability in assay [1] was 96%; in [3] it was 96% (inactive); in assay [4], 5.08% (active); in assay [5] (setting [15]), 17.8%; in assay [5] (setting [16]) it was 5.08%. Further, in [2], the Her2 level is 74% (inactive). In addition, the differential viability (reversal) in assay [5] (H69AR cells + 2 uM doxorubicin) is -12.7% (inactive). In addition, the inhibition in assay [6] was -4.34% (inactive); in assay [7] it was 57.6% (active).
Take `CCOC(=O)c1c(C)oc2c1c1c(c3ccccc32)OCN(Cc2cccnc2)C1`: the viability in assay [1] is 83.5%; in assay [3] it was 83.5% (inactive); in assay [5] (setting [15]), 21.8%; in assay [5] (setting [16]) it was 51.6%. Moreover, in assay [2], the Her2 level is 75% (inactive). Besides, the differential viability (reversal) in assay [5] (H69AR cells + 2 uM doxorubicin) is 29.8% (inactive). Also, the inhibition in [6] was -0.39% (inactive); in assay [7], -5.33% (inactive).
On to `COc1cc(C)nc(N2CCCC(C(=O)Nc3cccc(Cl)c3Cl)C2)n1` (stereo not drawn), for which the viability in assay [1] was 71%; in assay [3], 71% (inactive); in assay [5] (setting [15]), 58.3%; in assay [5] (setting [16]) it was 56.4%. Further, in [2], the Her2 level was 62.5% (inactive). For the same compound, in assay [5] (H69AR cells + 2 uM doxorubicin), the differential viability (reversal) was -1.86% (inactive). Also, the inhibition in [6] was 0.39% (inactive); in assay [7] it was -10.2% (inactive).
On to `COc1ccc(S(=O)(=O)N2CCCC(C(=O)NCc3ccccn3)C2)cc1` (stereo not drawn), for which the viability in assay [3] is 146% (inactive); in assay [8] it was 96.8% (inactive); in assay [4] it was 95.5% (inactive); in assay [5] (setting [15]), 91.6%; in [5] (setting [16]) it was 95.5%. In addition, in assay [5] (H69AR cells + 2 uM doxorubicin), the differential viability (reversal) is 3.92% (inactive). In addition, the inhibition was -1.43% (inactive) in assay [6] and -0.66% (inactive) in assay [7].
As to `O=C(NC1CCCc2ccccc21)C1CCN(c2nnc(-n3cccc3)s2)CC1` (stereo not drawn), the viability in assay [1] was 84.5%; in assay [3], 84.5% (inactive); in assay [4], 97.3% (inactive); in assay [5] (setting [15]), 90.6%; in [5] (setting [16]), 97.3%; in [12], 89.5% (inactive). In assay [13], the viability is 85% (inactive). Further, in assay [2], the Her2 level was 94.5% (inactive). Besides, in [5] (H69AR cells + 2 uM doxorubicin), the differential viability (reversal) was 6.74% (inactive). The values for the inhibition in assay [6], in assay [7] and in assay [14] were 1.41% (inactive), -2% (inactive) and 1.14% (inactive), respectively. Also, the growth inhibition is -1.88% (inactive) in assay [9] and -6.53% (inactive) in assay [10]. The viability increase in assay [11] is -4.06% (inactive).
In the case of `O=C(NCc1cccs1)c1cc2c(s1)CS(=O)(=O)C2`, the viability in assay [3] was 116% (inactive); in assay [8] it was 101% (inactive); in [4], 98.1% (inactive); in assay [5] (setting [15]), 93.8%; in [5] (setting [16]), 98.1%. In [5] (H69AR cells + 2 uM doxorubicin), the differential viability (reversal) is 4.27% (inactive). Also, the inhibition in assay [6] is -4% (inactive); in [7], -1.64% (inactive).
Turning to `CC(=O)OCC(=O)[C@H]1CC[C@H]2[C@@H]3CCC4=CC(=O)CC[C@]4(C)[C@H]3CC[C@]12C`, the viability in assay [3] is 86% (inactive); in [8], 39.2% (inactive); in [4], 102% (inactive); in [5] (setting [15]) it was 102%; in assay [5] (setting [16]) it was 102%. Also, the differential viability (reversal) in assay [5] (H69AR cells + 2 uM doxorubicin) is -0.2% (inactive). The results for the inhibition in assay [6] and in assay [7] were -0.91% (inactive) and -3.5% (inactive), respectively.
Take `COC(=O)c1c(NC(=O)CCc2ccc(C)o2)sc(C)c1C`: the viability is 112% (inactive) in assay [3]; 90.5% (inactive) in assay [8]; 81.7% (inactive) in [4]; 79.9% in [5] (setting [15]); 81.7% in [5] (setting [16]). The differential viability (reversal) in assay [5] (H69AR cells + 2 uM doxorubicin) is 1.81% (inactive). In addition, the values for the inhibition in assay [6] and in [7] were -2.4% (inactive) and 1.27% (inactive), respectively.
On to `N#Cc1ccccc1Cn1c(=O)n(Cc2ccc(C(=O)NCc3ccco3)cc2)c(=O)c2sccc21`, for which the viability in assay [1] is 75.5%; in [3], 75.5% (inactive); in assay [4], 77.8% (inactive); in assay [5] (setting [15]), 68.3%; in assay [5] (setting [16]) it was 77.8%; in assay [12], 91.3% (inactive). The viability in [13] was 79.5% (inactive). Further, in [2], the Her2 level was 80% (inactive). For the same compound, the differential viability (reversal) in assay [5] (H69AR cells + 2 uM doxorubicin) is 9.52% (inactive). Also, the inhibition in [6] was -1.28% (inactive); in assay [7] it was -1.67% (inactive); in [14] it was 2.11% (inactive). Further, the growth inhibition in assay [10] was -22.5% (inactive). Further, the viability increase in [11] is -4.44% (inactive).
With `Oc1ccccc1-c1cc(C(F)(F)C(F)F)[nH]n1`, the viability in assay [1] is 97%; in assay [3], 97% (inactive); in assay [4], 98.3% (inactive); in [5] (setting [15]) it was 87.1%; in assay [5] (setting [16]), 98.3%. Moreover, the Her2 level in assay [2] is 93% (inactive). Also, the differential viability (reversal) in assay [5] (H69AR cells + 2 uM doxorubicin) is 11.3% (inactive). Moreover, the inhibition in [6] is -2.69% (inactive); in [7], 2.83% (inactive).
Consider `CCN(CCCCOC(=O)c1ccc(OC)c(OC)c1)C(C)Cc1ccc(OC)cc1` (stereo not drawn), for which the viability in assay [3] was 88% (inactive); in [8], 64.4% (inactive); in assay [4] it was 78.9% (inactive); in assay [5] (setting [15]), 72.8%; in [5] (setting [16]), 78.9%. For the same compound, the differential viability (reversal) in assay [5] (H69AR cells + 2 uM doxorubicin) is 6.16% (inactive).
Turning to `Cn1c(=O)[nH]c(=O)c2c1nc(CN1CCN(c3cccc(Cl)c3)CC1)n2CCc1ccccc1`, the viability in assay [1] was 75%; in assay [3], 75% (inactive); in [5] (setting [15]) it was 24.8%; in assay [5] (setting [16]), 23.5%. In [2], the Her2 level was 96% (inactive). Also, the differential viability (reversal) in [5] (H69AR cells + 2 uM doxorubicin) is -1.32% (inactive). For the same compound, the inhibition in [6] is -1.04% (inactive); in [7] it was -6.98% (inactive).
Turning to `O=C(O)c1ccc(S(=O)(=O)Cc2ccccc2)cc1`, the viability is 95% (inactive) in [3]; 102% (inactive) in assay [8]; 87.3% (inactive) in assay [4]; 95.2% in assay [5] (setting [15]); 87.3% in assay [5] (setting [16]). In addition, in assay [5] (H69AR cells + 2 uM doxorubicin), the differential viability (reversal) is -7.88% (inactive). The results for the inhibition in [6] and in assay [7] were -3.29% (inactive) and 1.45% (inactive), respectively.
For `CCOC(=O)c1cc2sc(C)cc2n1CC(=O)NCc1ccc(F)cc1`, the viability in assay [1] was 65%; in assay [3], 65% (inactive); in assay [4] it was 69.4% (inactive); in [5] (setting [15]), 52.3%; in [5] (setting [16]), 69.4%. Besides, the Her2 level in assay [2] was 73% (inactive). Also, the differential viability (reversal) in [5] (H69AR cells + 2 uM doxorubicin) was 17.1% (inactive). Moreover, the inhibition was -6.32% (inactive) in [6] and -3% (inactive) in assay [7].

Broadly, the viability is a read-out of living cells in per cent, often relative to untreated cells. The inhibition is the relative decrease from the control value, in per cent.
